Experiment [1] in a line: NCI Yeast Anticancer Drug Screen. Data for the rad50 strain (AID 155).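 Note: 0% = growth of vehicle-only cultures of the same strain.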 The following applies: S. cerevisiae rad50 strain growth inhibition; at 50.0 µM; stronger effect = higher value. In short, it runs like this:
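Growth of the mutant yeast was measured after compound exposure and referenced to vehicle-treated cultures.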

A short description of experiment [2]: NCI Yeast Anticancer Drug Screen. Data for the mec2-1 strain (AID 157). The following applies: S. cerevisiae mec2-1 strain, at 50.0 µM, stronger effect = higher value. In short, it runs like this: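 Cells of the genetically defined mec2-1 yeast strain are incubated with test compound. Inhibition of growth is calculated against vehicle-treated controls.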
Experiment [3] can be described thus: NCI Yeast Anticancer Drug Screen. Data for the sgs1 mgt1 strain (AID 161).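 Note: 0% = growth of cultures given vehicle only.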 The following applies: S. cerevisiae sgs1 mgt1 strain, at 50.0 µM, stronger effect = higher value. In short, it runs like this: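 Inhibition of yeast growth, normalised to vehicle-treated controls, is reported for a strain bearing genetic alterations in DNA damage repair.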
The nature of experiment [4]: NCI Yeast Anticancer Drug Screen. Data for the cln2 rad14 strain (AID 165).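 Note: 0% = growth equal to vehicle treated cultures.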 Conditions: S. cerevisiae cln2 rad14 strain, at 50.0 µM, stronger effect = higher value. The essentials:
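The screen exposed genetically defined yeast (cln2 rad14) to test compounds and scored growth inhibition relative to vehicle-treated controls.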

The nature of experiment [5]: NCI Yeast Anticancer Drug Screen. Data for the bub3 strain (AID 167). The following applies: S. cerevisiae bub3 mutant strain, at 50.0 µM, stronger effect = higher value. The essentials: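 Whole-cell yeast assay. The mutant strain was incubated with compounds, and growth inhibition was determined by comparison with vehicle-treated cells.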
Experiment [6] is described as follows: NCI Yeast Anticancer Drug Screen. Data for the mlh1 rad18 strain (AID 175). The following applies: S. cerevisiae mlh1 rad18 strain growth inhibition; at 50.0 µM; stronger effect = higher value. The essentials:
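Compound-treated yeast growth, normalised to vehicle controls. Strain bears defined DNA repair mutations.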

Each structure is given as a SMILES string. Compounds without any hit were thinned out: in the full panel of roughly 79,000, 15% have a hit. Values without a mark were called inactive. Active and inactive are the calls of the source. Cut-off read from the data, not from the text of the source: active = growth inhibition above about 70%; inactive = the rest.

Among the data in PubChem BioAssay (NCI) are growth inhibition values, retold here.

For `O=C(O)/C=C/C1CCCCC1`, the growth inhibition in experiment [1] is 26.4%; in experiment [2] it was 14.3%; in experiment [3] it was 3.95%; in experiment [4], 4.35%; in experiment [5] it was -6.4%; in experiment [6], 21.2%.

As to `O=C1OC(c2cccc(Cl)c2)=N/C1=C\c1cccc([N+](=O)[O-])c1`, the growth inhibition was 15.5% in experiment [1]; 12.3% in experiment [2]; 24.6% in experiment [3]; 18.9% in experiment [4]; 17.6% in experiment [5]; 2% in experiment [6].

Consider `CC(C)c1ccccc1OC(=O)NC1CCCCC1`, for which the growth inhibition in experiment [1] is 1.9%; in experiment [2], 20.7%; in experiment [3], 7.25%; in experiment [4], 0.15%; in experiment [5] it was 14.7%; in experiment [6] it was 3.95%.

Regarding `COc1cc(C)nc2ccc(C(=O)c3ccccc3)cc12`, the growth inhibition was 31% in experiment [1]; 6.1% in experiment [2]; 31.6% in experiment [3]; 17.5% in experiment [4]; 10.4% in experiment [5]; 48% in experiment [6].

As to `CCCOc1cc2c(cc1C(C)(C)c1ccccc1)OCO2`, the growth inhibition in experiment [1] was -16.9%; in experiment [2], -18.6%; in experiment [3], -12.7%; in experiment [4], -27.9%; in experiment [5], -3.5%; in experiment [6], -15.4%.

As for `N#CC1(NC(=O)N(CCCl)N=O)CCCCC1`, the growth inhibition is 4.8% in experiment [1]; 1.25% in experiment [2]; -0.6% in experiment [3]; 5.65% in experiment [4]; 9.95% in experiment [5]; -27.9% in experiment [6].

For the compound `CC(=O)NN`, the growth inhibition in experiment [1] is -5.25%; in experiment [2], 0.45%; in experiment [3], -0.8%; in experiment [4] it was -1.65%; in experiment [5] it was 11.5%; in experiment [6], -16.1%.

Consider `COc1ccc(NC(=O)COc2cc(Cl)c(Cl)cc2Cl)cc1`, for which the growth inhibition in experiment [1] is -3.7%; in experiment [2], 6.8%; in experiment [3], 2.05%; in experiment [4], 11.9%; in experiment [5], 3.9%; in experiment [6] it was -17.9%.

For `NC(=S)N/N=C/c1ccncc1`, the growth inhibition in experiment [1] is -25.8%; in experiment [2], -10.6%; in experiment [3], -17.6%; in experiment [4], -25.9%; in experiment [5], 9.35%; in experiment [6], -52.9%.

As to `C=C(Cl)COc1ccc(OCC(=C)Cl)cc1`, the growth inhibition in experiment [1] is 19.3%; in experiment [2] it was -17.1%; in experiment [3], 31.8%; in experiment [4], 22.6%; in experiment [5], 42%; in experiment [6], 1.15%.

Consider `[Br][Pt+2][Br].[NH-]c1ccc(F)cc1.[NH-]c1ccc(F)cc1`, for which the growth inhibition is 34.9% in experiment [1]; 9.2% in experiment [2]; 5.4% in experiment [3]; -8.3% in experiment [4]; -4.75% in experiment [5]; 24.9% in experiment [6].

`Cc1cc(/C=N/NC(=O)c2ccccc2NC(=O)c2ccccc2Cl)ccc1O`: the growth inhibition in experiment [1] was 20.6%; in experiment [2], 9.8%; in experiment [3] it was 39.2%; in experiment [4], 11.9%; in experiment [5], 9.1%; in experiment [6] it was 34.8%.

`COc1ccc([B-]23OCC[N+]2(CNC(=O)c2ccccc2O)CCO3)cc1` (stereo unspecified): the growth inhibition in experiment [1] is 27.4%; in experiment [2] it was 2.7%; in experiment [3] it was 13.9%; in experiment [4], 14.9%; in experiment [5], 7.3%; in experiment [6], 17.6%.

On to `Cc1ccc(SC(=O)Cc2ccc([N+](=O)[O-])cc2)cc1`, for which the growth inhibition is 96.6% (active) in experiment [1]; 98% (active) in experiment [2]; 98.2% (active) in experiment [3]; 88.3% (active) in experiment [4]; 96.2% (active) in experiment [5]; 96.8% (active) in experiment [6].

For `CC(Cc1ccccc1)Nc1ccccc1` (stereo unspecified), the growth inhibition in experiment [1] was 17.8%; in experiment [2] it was 3.5%; in experiment [3] it was 31.4%; in experiment [4] it was -10.3%; in experiment [5], -12.5%; in experiment [6], 62.4%.

For `COc1cccc(/C=C2\SC(=S)N(/C=C3\C(=O)Oc4ccccc4C3=O)C2=O)c1O`, the growth inhibition is 12.2% in experiment [1]; 40.1% in experiment [2]; 59% in experiment [3]; 50.6% in experiment [4]; 12.8% in experiment [5]; 23.6% in experiment [6].

As for `COc1ccc(NC2C(=O)C3(C)CCC2C3(C)C)cc1` (stereo unspecified), the growth inhibition in experiment [1] was -17.2%; in experiment [2], -10.9%; in experiment [3], -8.25%; in experiment [4], -49.3%; in experiment [5] it was 12.2%; in experiment [6], -41.1%.

In the case of `OCCSC1CCCCC1`, the growth inhibition in experiment [1] was 12.1%; in experiment [2], 6.35%; in experiment [3] it was -1.55%; in experiment [4], 0.1%; in experiment [5], -16.1%; in experiment [6], 1.5%.

Turning to `COc1ccc(OC)c(C2SCC(=O)N2c2nncs2)c1` (stereo unspecified), the growth inhibition in experiment [1] was -19.8%; in experiment [2], 6%; in experiment [3] it was 15.2%; in experiment [4] it was -17.6%; in experiment [5] it was -8.7%; in experiment [6], 2.2%.

For `CN(C)CC(Cc1ccccc1)c1ccccc1` (stereo unspecified), the growth inhibition in experiment [1] is -19.9%; in experiment [2], -10.9%; in experiment [3], -18.6%; in experiment [4], 7.6%; in experiment [5] it was -5.4%; in experiment [6] it was -17.6%.

Regarding `CC(C)(C)c1cc2c(OP(c3ccccc3)c3ccccc3)c(c1)Cc1cc(C(C)(C)C)cc(c1OP(c1ccccc1)c1ccccc1)Cc1cc(C(C)(C)C)cc(c1OP(c1ccccc1)c1ccccc1)Cc1cc(C(C)(C)C)cc(c1OP(c1ccccc1)c1ccccc1)C2`, the growth inhibition in experiment [1] was -11.8%; in experiment [2], -25.9%; in experiment [3], -38.5%; in experiment [4], -5.15%; in experiment [5] it was -18.7%; in experiment [6] it was -14.2%.
